Sampled rows, rich in hits. Any-hit rate of the full collection: about 0.86%.
Tb PGK inh: inhibitors of T. brucei phosphoglycerate kinase; P07378; PGK/GAPDH coupled, Kinase-Glo luminescence, 60 min; Potency, µM (doses to about 57.5 µM), usual class: inhibitors; 380,000 tested, 0.043% active; AID 602233; further: nearly all actives have a fitted effect of over 60% in size
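Recombinant glycosomal PGK reaction used 1,3-bisphosphoglycerate generated in-well by GAPDH (100nM final) in 100mM TEA pH 7.6, 5mM MgCl2, 0.01% Tween-20. After 60 minutes at room temperature, ATP was read by Kinase-Glo Plus luminescence end-point.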
APEX1 inh: blocks human APE1 abasic DNA cleavage; P27695; recombinant APE1, TAMRA/BHQ-2 abasic DNA cleavage fluorescence; Potency, µM (doses to about 65.8 µM), most hits filed as inhibitors; 350,000 tested, 0.35% active; AID 2517; further: nearly all actives have a fitted effect of over 55% in size
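APE1 at 0.75 nM preincubated 15 min at room temperature with compound. Reaction then started with 50 nM double-stranded THF-abasic substrate labelled with TAMRA/BHQ-2, and 525/598 nm fluorescence read kinetically. Activity taken as third-minus-first read difference, normalized to DMSO and NSC13755 controls.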
GLS inhibitor: blocks human kidney-isoform glutaminase activity; GLS enzymatic activity, qHTS titration; O94925; AID 624170; Potency, µM (highest dose often 45.5 µM), hits mostly inhibitors; 410,000 tested, 0.21% active
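Glutamate formation by hKGA was monitored fluorometrically using coupled glutamate oxidase, HRP and Amplex Red. Substrate was added as 1 mM L-glutamine solution; incubation was 30 min at RT after an initial read.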
FEN1 inh: human FEN1 inhibition | P39748 | 390,000 tested, 0.35% active | Potency, µM (doses to about 114 µM), hits mostly inhibitors | Recombinant FEN1 flap cleavage, fluorescence, 15 min; further: nearly all actives have a fitted effect of over 65% in size
Target sequence (P39748 whole entry, looked up): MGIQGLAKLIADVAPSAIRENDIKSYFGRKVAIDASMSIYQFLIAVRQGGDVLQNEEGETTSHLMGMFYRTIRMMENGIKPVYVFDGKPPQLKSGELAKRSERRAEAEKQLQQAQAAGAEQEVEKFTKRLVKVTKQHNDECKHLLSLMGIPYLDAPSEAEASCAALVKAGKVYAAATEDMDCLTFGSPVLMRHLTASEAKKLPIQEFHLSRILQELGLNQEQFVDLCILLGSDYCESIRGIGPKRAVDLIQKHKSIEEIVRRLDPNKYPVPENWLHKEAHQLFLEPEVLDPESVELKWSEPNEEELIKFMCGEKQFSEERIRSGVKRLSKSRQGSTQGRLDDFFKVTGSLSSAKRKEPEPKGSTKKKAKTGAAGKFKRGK
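Recombinant FEN1 (10 nM) was preincubated with pin-transferred compounds for 15 min at room temperature, then flap DNA substrate (50 nM final) was added. Plates were read at 0 and 15 min, and normalized concentration–response data were fitted to a four-parameter Hill equation.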
BLM inh: inhibitors of human Bloom syndrome helicase BLM; recombinant BLM DNA unwinding, fluorescence dequenching; 350,000 tested, 0.2% active; Potency, µM (highest dose often 56.1 µM), actives largely listed as inhibitors; P54132; further: nearly all actives have a fitted effect of over 35% in size
RECQ1 helicase: inhibitors of human RECQ1 DNA helicase; P46063; RECQ1 DNA unwinding, red fluorescence kinetic read; Potency, µM (doses to about 57.3 µM), hits mostly inhibitors; 240,000 tested, 0.54% active; AID 2549; further: nearly all actives have a fitted effect of over 30% in size
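50 nM RECQ1T1 preincubated 15 min with compound in Tris pH 8.0 buffer with MgCl2, DTT, Tween-20 and 2.5 ug/ml poly(dI-dC); started with 200 nM TAMRA/BHQ-2 forked duplex and 2 mM ATP. Unwinding read as fluorescence (525/598 nm), two reads 2 h apart.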
Hits are given with their value; i = inactive; ? = inconclusive; nt = no result shown; ! = not confirmed by another sample. The call rests on the fitted dose curve; in most records, active means well fitted curve in the direction sought with a large enough effect; inconclusive means small, poorly fitted or top-dose-only effect, or another doubt; inactive means no such curve, though single readings can be large; an effect the other way counts as inactive or inconclusive.

SMILES | Tb PGK inh | APEX1 inh | GLS inhibitor | FEN1 inh | BLM inh | RECQ1 helicase
O=C(CC1SC(=O)N(c2ccccc2)C1=O)Nc1ccc(Br)cc1 (stereo unspecified) | i | i | ? | i | i | i
NC(=O)c1cc[n+](CC2=C(C(=O)O)N3C(=O)[C@@H](NC(=O)C(c4ccccc4)S(=O)(=O)[O-])[C@H]3SC2)cc1 (stereo partly specified) | 1.12µM | i | 0.794µM | 2.24µM | i | i
COC(=O)C1=C(C)Nc2[nH]c(=S)[nH]c(=O)c2C1c1ccc(O)cc1 (stereo unspecified) | i | i | i | i | i | i
CCOc1ccc(/C=C2\SC(=S)N(Nc3ccccc3)C2=O)cc1OC | i | i | i | i | i | i
Cc1ccc(Sc2oc(/C=N/n3cnnc3)cc2Br)cc1 | i | i | 8.91µM | i | i | i
CC(C)Oc1ccc(C(=O)N/N=C/c2ccc(-c3ccc(S(=O)(=O)Nc4ncccn4)cc3)o2)cc1 | i | i | i | 79µM | i | ?
COc1cc2c(cc1OC)[C@@H](c1ccccc1)CN(C)CC2 | nt | i | nt | nt | nt | nt
COc1ccc(OC)c(C(=O)CSc2ncc3c(n2)-c2ccccc2N(Cc2ccccc2C)S3(=O)=O)c1 | i | nt | i | i | i | nt
Cc1nc(N=Nc2cc([N+](=O)[O-])ccc2Cl)c(COP(=O)(O)O)c(C=O)c1O | nt | 35µM | nt | nt | i | 28µM
C=CCc1cccc(/C=N/NC(=O)CNc2ccccc2)c1O | i | i | i | i | i | i
COc1ccc(N/C(C)=C/C(=O)c2ccccc2)cc1 | i | i | i | i | i | i
O=c1c2ccccc2sn1-c1cc(S(=O)(=O)N2CCOCC2)ccc1N1CCOCC1 | i | i | ? | 31.6µM! | i | i
C=C1C=C(C(F)F)n2ncc(C(=O)NCCc3ccc(OC)c(OC)c3)c2N1 | nt | i | nt | nt | nt | nt
CCC(C)C(C(=O)OCC[N+](C)(CC)CC)c1ccccc1 (stereo unspecified) | nt | nt | i | nt | nt | nt
O=C(O)CCc1ccc(-c2cccs2)n1CCC(=O)O | i | 14.1µM | i | i | i | i
Cn1c2ccccc2c2cc(/C=N/NC(=O)c3cc(O)cc(O)c3)ccc21 | ? | 13µM | 16µM | 40µM | i | nt
COc1ccc2nc3cc(Cl)ccc3c(Nc3cc(CN4CCCC4)c(O)c(CN4CCCC4)c3)c2n1 | nt | 15µM | nt | nt | ? | nt
CCn1c(=O)c(C(=O)NNC(=O)c2ccccc2)c(O)c2ccccc21 | i | i | i | i | i | nt
COc1ccc(NC(=O)CSc2sc3c(O)cc(=O)[nH]c3c2C#N)c(OC)c1 | i | i | i | 31.6µM | ? | nt
Cc1ccc(Cl)cc1NC(=O)C1CCN(C(=O)c2cnn(-c3ccccc3)c2-n2cccc2)CC1 | i | nt | i | i | i | nt
CCCCN(CCCNC(=O)CN1N=C(c2ccc(C)cc2)CCC1=O)c1ccccc1 | i | nt | i | i | i | nt
O=C(NCCCN1CCN(c2ccccc2F)CC1)c1cc2c(Cl)nc3ccccc3c2s1 | i | nt | i | i | i | nt
CC(C)CSC1=NSC2=NC(=O)/C(=C\c3coc4ccccc4c3=O)C(=N)N12 | i | i | i | ? | i | ?
Cc1ccc(S(=O)(=O)c2c(N)n(-c3ccccc3)c3nc4ccccc4nc23)cc1 | i | ? | i | i | i | i
Cc1ccc2oc(=O)c3cc(C(=O)NCCN4CCN(C)CC4)sc3c2c1 | i | i | i | i | i | i
SMILES | Tb PGK inh | APEX1 inh | GLS inhibitor | FEN1 inh | BLM inh | RECQ1 helicase
Cn1c(N2CCCC2)nc2c1c(=O)n(Cc1ccc(Cl)cc1)c(=O)n2C | i | i | 12.6µM | i | i | i
CCCOc1ccccc1N1C(=O)CC(N(O)c2ccccc2)C1=O (stereo unspecified) | i | i | 1.1µM | i | i | i
COc1ccc2[nH]c3c(=O)n(Cc4ccc(C(=O)NCC5CCCO5)cc4)c(=S)[nH]c3c2c1 (stereo unspecified) | i | i | ? | i | i | 20µM
NC(=S)NNc1ccnc2cc(Cl)ccc12 | i | i | 6.31µM | i | i | i
Cc1ccnc(N=O)c1 | i | i | i | 50µM | nt | nt
COc1cccc(C2CC(c3cccs3)=NN2C(=O)CSc2nc3c(cnn3-c3ccc(F)cc3)c(=O)[nH]2)c1OC (stereo unspecified) | i | i | i | 17.8µM | ? | i
O=C(Cn1cc[n+](CC(=O)c2ccc(Cl)cc2Cl)c1)c1ccc(Cl)cc1Cl | i | i | i | i | i | i
O=S(=O)(c1ccc(Cl)cc1)c1nc(-c2ccco2)oc1SCc1ccc(F)cc1 | i | nt | i | i | i | nt
Cn1c(NCCCN2CCOCC2)nc2c1c(=O)n(Cc1ccc(Cl)cc1)c(=O)n2C | i | i | 15.8µM | i | i | i
COc1ccc2nc(N/C(N)=N/C(=S)Nc3c(C)cccc3C)nc(C)c2c1 | i | i | i | 31.6µM | i | i

Screening data (PubChem)
